# This is part of a sample that, as a whole, favours compounds with a hit. Of some 79,000 tested, about 15% had one in any assay. A number with no mark means an inactive call. Calls of active or inactive are those of the source. Cut-off read from the data, not from the text of the source: active = growth inhibition above about 70%; inactive = the rest.
# Key:
# [1] = NCI Yeast Anticancer Drug Screen. Data for the rad52 strain (AID 147);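 note: 0% = growth of vehicle-treated control cultures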; conditions: S. cerevisiae rad52 mutant growth inhibition, active compounds read high
# Method in brief: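 Yeast strain carrying a DNA damage repair alteration was exposed to test compounds. Growth inhibition was measured relative to vehicle-treated controls.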
# [2] = NCI Yeast Anticancer Drug Screen. Data for the wt1 strain (AID 149);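 note: 0% = growth of vehicle-treated wt1 cultures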; conditions: S. cerevisiae wt1 strain (SPY 50644) growth inhibition, active compounds read high
# Method in brief: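 wt1 strain grown with compound or vehicle; inhibition taken from the growth difference.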
# [3] = NCI Yeast Anticancer Drug Screen. Data for the rad50EPP+ strain (AID 151);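 note: 0% = growth of vehicle-treated control cultures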; conditions: S. cerevisiae rad50 mutant strain, active compounds read high
# Method in brief: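 Yeast strain carrying rad50 alteration (rad50EPP+) exposed to compounds; growth inhibition measured relative to vehicle-treated controls.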
# [4] = NCI Yeast Anticancer Drug Screen. Data for the mgt1 strain (AID 153); conditions: S. cerevisiae mgt1 mutant growth inhibition, active compounds read high
# Method in brief: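 Yeast mgt1 strain (DNA repair/cell-cycle alteration panel) exposed to compounds; growth inhibition measured relative to vehicle-treated controls.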
# [5] = NCI Yeast Anticancer Drug Screen. Data for the rad50 strain (AID 155);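 note: 0% = growth of vehicle-only cultures of the same strain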; conditions: S. cerevisiae rad50 strain growth inhibition, active compounds read high
# Method in brief: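 DNA repair mutant yeast, compound exposure, growth read-out; inhibition is taken relative to vehicle.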
# [6] = NCI Yeast Anticancer Drug Screen. Data for the mec2-1 strain (AID 157); conditions: S. cerevisiae mec2-1 strain, active compounds read high
# Method in brief: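 mec2-1 yeast strain, carrying an alteration in DNA damage repair or cell cycle control, was exposed to compounds; growth inhibition was measured relative to vehicle-treated controls.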
# [7] = NCI Yeast Anticancer Drug Screen. Data for the rad14 strain (AID 159);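 note: 0% = growth of vehicle-treated control cultures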; conditions: S. cerevisiae rad14 strain growth inhibition, active compounds read high
# Method in brief: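 DNA repair-defective yeast, compound-exposed; % growth inhibition derived by comparison with vehicle-treated controls.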
# [8] = NCI Yeast Anticancer Drug Screen. Data for the sgs1 mgt1 strain (AID 161);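 note: 0% = growth of cultures given vehicle only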; conditions: S. cerevisiae sgs1 mgt1 strain, active compounds read high
# Method in brief: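 Percent growth inhibition was derived by comparing compound-exposed mutant yeast with vehicle-exposed cultures. The strain carries alterations in DNA damage repair.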
# [9] = NCI Yeast Anticancer Drug Screen. Data for the CLN2oe strain (AID 163);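 note: 0% = growth of vehicle-only control cultures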; conditions: S. cerevisiae CLN2oe strain, active compounds read high
# Method in brief: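 Yeast cells carrying a defined cell-cycle control alteration were exposed to test compounds. Growth inhibition was scored against vehicle-treated control cultures.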
# [10] = NCI Yeast Anticancer Drug Screen. Data for the cln2 rad14 strain (AID 165);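 note: 0% = growth equal to vehicle treated cultures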; conditions: S. cerevisiae cln2 rad14 strain, active compounds read high
# Method in brief: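 Yeast carrying cln2 and rad14 alterations (cell cycle control and DNA damage repair) were exposed to compounds. Growth inhibition was measured against vehicle-treated controls.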
# [11] = NCI Yeast Anticancer Drug Screen. Data for the bub3 strain (AID 167); conditions: S. cerevisiae bub3 mutant strain, active compounds read high
# Method in brief: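 In this screen, a yeast mutant lacking normal mitotic checkpoint function is challenged with compound. Relative growth versus vehicle gives the inhibition value.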
# [12] = NCI Yeast Anticancer Drug Screen. Data for the wt2 strain (AID 169);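 note: 0% = growth of vehicle-treated yeast cultures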; conditions: S. cerevisiae wt2 strain growth inhibition, active compounds read high
# Method in brief: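 Yeast cells were exposed to test compounds, and growth inhibition was measured relative to vehicle-treated controls.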
# [13] = NCI Yeast Anticancer Drug Screen. Data for the mlh1 strain (AID 171);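 note: 0% = growth of vehicle-treated control cultures of the same strain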; conditions: S. cerevisiae mlh1 strain growth inhibition, active compounds read high
# Method in brief: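 Yeast carrying a defined genetic alteration in DNA damage repair or cell cycle control were exposed to test compounds. Growth inhibition was measured relative to vehicle-treated controls.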
# [14] = NCI Yeast Anticancer Drug Screen. Data for the sgs1 strain (AID 173);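 note: 0% = growth of vehicle-only control cultures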; conditions: S. cerevisiae sgs1 mutant, active compounds read high
# Method in brief: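 Yeast mutant strains carrying defined defects in DNA damage repair or cell cycle control were exposed to test compounds. Growth inhibition was scored against vehicle-treated controls.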
# [15] = NCI Yeast Anticancer Drug Screen. Data for the mlh1 rad18 strain (AID 175); conditions: S. cerevisiae mlh1 rad18 strain growth inhibition, active compounds read high
# Method in brief: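 Growth inhibition of the yeast strain was measured after compound exposure and expressed relative to vehicle-treated controls. The strain carries defined defects in DNA damage repair.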
# [16] = NCI Yeast Anticancer Drug Screen. Data for the rad18 strain (AID 177); conditions: S. cerevisiae rad18 mutant growth inhibition, active compounds read high
# Method in brief: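 Yeast carrying a defined DNA damage repair alteration were exposed to compounds. Growth inhibition was expressed relative to vehicle-treated controls.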
# [17] = at 5.0 µM (retest, dose inferred, filed as 0.5)
# [18] = at 50.0 µM (retest, dose inferred, filed as 5.0)
compound,measurement,setting,value
Clc1nc(Cl)nc(Nc2cccc3ccccc23)n1,growth inhibition,[1]; at 1.2 µM,13%
same,growth inhibition,[1]; at 3.7 µM,32%
same,growth inhibition,[1]; at 11.0 µM,64%
same,growth inhibition,[1]; at 33.0 µM,93% (active)
same,growth inhibition,[1]; at 100.0 µM,98% (active)
same,growth inhibition,[2]; at 1.2 µM,6%
same,growth inhibition,[2]; at 3.7 µM,14%
same,growth inhibition,[2]; at 11.0 µM,36%
same,growth inhibition,[2]; at 33.0 µM,88% (active)
same,growth inhibition,[2]; at 100.0 µM,98% (active)
same,growth inhibition,[3]; at 1.2 µM,21%
same,growth inhibition,[3]; at 3.7 µM,50%
same,growth inhibition,[3]; at 11.0 µM,49%
same,growth inhibition,[3]; at 33.0 µM,85% (active)
same,growth inhibition,[3]; at 100.0 µM,95% (active)
same,growth inhibition,[4]; at 1.2 µM,18%
same,growth inhibition,[4]; at 3.7 µM,26%
same,growth inhibition,[4]; at 11.0 µM,54%
same,growth inhibition,[4]; at 33.0 µM,95% (active)
same,growth inhibition,[4]; at 100.0 µM,98% (active)
same,growth inhibition,[5]; at 1.2 µM,4%
same,growth inhibition,[5]; at 3.7 µM,21%
same,growth inhibition,[5]; [17],29%
same,growth inhibition,[5]; at 11.0 µM,52%
same,growth inhibition,[5]; at 33.0 µM,93% (active)
same,growth inhibition,[5]; [18],92% (active)
same,growth inhibition,[5]; at 50.0 µM,86.9% (active)
same,growth inhibition,[5]; at 100.0 µM,97% (active)
same,growth inhibition,[6]; at 1.2 µM,23%
same,growth inhibition,[6]; at 3.7 µM,42%
same,growth inhibition,[6]; [17],10%
same,growth inhibition,[6]; at 11.0 µM,58%
same,growth inhibition,[6]; at 33.0 µM,97% (active)
same,growth inhibition,[6]; [18],96% (active)
same,growth inhibition,[6]; at 50.0 µM,90% (active)
same,growth inhibition,[6]; at 100.0 µM,98% (active)
same,growth inhibition,[7]; at 1.2 µM,-4%
same,growth inhibition,[7]; at 3.7 µM,15%
same,growth inhibition,[7]; at 11.0 µM,48%
same,growth inhibition,[7]; at 33.0 µM,95% (active)
same,growth inhibition,[7]; at 100.0 µM,98% (active)
same,growth inhibition,[8]; [17],19%
same,growth inhibition,[8]; [18],39%
same,growth inhibition,[8]; at 50.0 µM,86.7% (active)
same,growth inhibition,[9]; at 1.2 µM,26%
same,growth inhibition,[9]; at 3.7 µM,31%
same,growth inhibition,[9]; at 11.0 µM,51%
same,growth inhibition,[9]; at 33.0 µM,94% (active)
same,growth inhibition,[9]; at 100.0 µM,99% (active)
same,growth inhibition,[10]; [17],44%
same,growth inhibition,[10]; [18],95% (active)
same,growth inhibition,[10]; at 50.0 µM,71.4% (active)
same,growth inhibition,[11]; at 1.2 µM,33%
same,growth inhibition,[11]; at 3.7 µM,45%
same,growth inhibition,[11]; [17],64%
same,growth inhibition,[11]; at 11.0 µM,80% (active)
same,growth inhibition,[11]; at 33.0 µM,96% (active)
same,growth inhibition,[11]; [18],97% (active)
same,growth inhibition,[11]; at 50.0 µM,86.2% (active)
same,growth inhibition,[11]; at 100.0 µM,99% (active)
same,growth inhibition,[12]; at 1.2 µM,-12%
same,growth inhibition,[12]; at 3.7 µM,15%
same,growth inhibition,[12]; at 11.0 µM,51%
same,growth inhibition,[12]; at 33.0 µM,93% (active)
same,growth inhibition,[12]; at 100.0 µM,98% (active)
same,growth inhibition,[13]; at 1.2 µM,27%
same,growth inhibition,[13]; at 3.7 µM,51%
same,growth inhibition,[13]; at 11.0 µM,85% (active)
same,growth inhibition,[13]; at 33.0 µM,97% (active)
same,growth inhibition,[13]; at 100.0 µM,98% (active)
same,growth inhibition,[14]; at 1.2 µM,31%
same,growth inhibition,[14]; at 3.7 µM,47%
same,growth inhibition,[14]; at 11.0 µM,77% (active)
same,growth inhibition,[14]; at 33.0 µM,96% (active)
same,growth inhibition,[14]; at 100.0 µM,98% (active)
same,growth inhibition,[15]; [17],69%
same,growth inhibition,[15]; [18],94% (active)
same,growth inhibition,[15]; at 50.0 µM,80.3% (active)
same,growth inhibition,[16]; at 1.2 µM,11%
same,growth inhibition,[16]; at 3.7 µM,14%
same,growth inhibition,[16]; at 11.0 µM,50%
same,growth inhibition,[16]; at 33.0 µM,91% (active)
same,growth inhibition,[16]; at 100.0 µM,98% (active)
COc1ccc(C2CC(C)(N3CCCC3)Oc3cc4c(cc32)OCO4)cc1 (stereo not drawn),growth inhibition,[1]; at 1.2 µM,4%
same,growth inhibition,[1]; at 3.7 µM,5%
same,growth inhibition,[1]; at 11.0 µM,4%
same,growth inhibition,[1]; at 33.0 µM,32%
same,growth inhibition,[1]; at 100.0 µM,94% (active)
same,growth inhibition,[2]; at 1.2 µM,-3%
same,growth inhibition,[2]; at 3.7 µM,-3%
same,growth inhibition,[2]; at 11.0 µM,-5%
same,growth inhibition,[2]; at 33.0 µM,-9%
same,growth inhibition,[2]; at 100.0 µM,11%
same,growth inhibition,[3]; at 1.2 µM,4%
same,growth inhibition,[3]; at 3.7 µM,4%
same,growth inhibition,[3]; at 11.0 µM,3%
same,growth inhibition,[3]; at 33.0 µM,9%
same,growth inhibition,[3]; at 100.0 µM,-3%
same,growth inhibition,[4]; at 1.2 µM,-1%
same,growth inhibition,[4]; at 3.7 µM,-1%
same,growth inhibition,[4]; at 11.0 µM,-3%
same,growth inhibition,[4]; at 33.0 µM,-5%
same,growth inhibition,[4]; at 100.0 µM,85% (active)
same,growth inhibition,[5]; at 1.2 µM,5%
same,growth inhibition,[5]; at 3.7 µM,1%
same,growth inhibition,[5]; [17],-7%
same,growth inhibition,[5]; at 11.0 µM,0%
same,growth inhibition,[5]; at 33.0 µM,37%
same,growth inhibition,[5]; [18],25%
same,growth inhibition,[5]; at 50.0 µM,64.5%
same,growth inhibition,[5]; at 100.0 µM,92% (active)
same,growth inhibition,[6]; at 1.2 µM,-1%
same,growth inhibition,[6]; at 3.7 µM,-1%
same,growth inhibition,[6]; [17],11%
same,growth inhibition,[6]; at 11.0 µM,-4%
same,growth inhibition,[6]; at 33.0 µM,1%
same,growth inhibition,[6]; [18],9%
same,growth inhibition,[6]; at 50.0 µM,9.8%
same,growth inhibition,[6]; at 100.0 µM,36%
same,growth inhibition,[7]; at 1.2 µM,0%
same,growth inhibition,[7]; at 3.7 µM,0%
same,growth inhibition,[7]; at 11.0 µM,-1%
same,growth inhibition,[7]; at 33.0 µM,9%
same,growth inhibition,[7]; at 100.0 µM,67%
same,growth inhibition,[8]; [17],-6%
same,growth inhibition,[8]; [18],47%
same,growth inhibition,[8]; at 50.0 µM,61.5%
same,growth inhibition,[9]; at 1.2 µM,2%
same,growth inhibition,[9]; at 3.7 µM,-1%
same,growth inhibition,[9]; at 11.0 µM,-6%
same,growth inhibition,[9]; at 33.0 µM,6%
same,growth inhibition,[9]; at 100.0 µM,68%
same,growth inhibition,[10]; [17],8%
same,growth inhibition,[10]; [18],34%
same,growth inhibition,[10]; at 50.0 µM,19.4%
same,growth inhibition,[11]; at 1.2 µM,1%
same,growth inhibition,[11]; at 3.7 µM,5%
same,growth inhibition,[11]; [17],22%
same,growth inhibition,[11]; at 11.0 µM,-21%
same,growth inhibition,[11]; at 33.0 µM,22%
same,growth inhibition,[11]; [18],74% (active)
same,growth inhibition,[11]; at 50.0 µM,41.4%
same,growth inhibition,[11]; at 100.0 µM,87% (active)
